Most compounds without a hit are left out; they make up all but 3.5% or so of the library.
TROY signal inh: blocks TROY-dependent signaling in reporter cells | hit rate 0.98% among 360,000 | inhibition, % at 10 µM | Q293 LMP1-TROYcd NF-kB luciferase reporter, 4 h;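 active = compounds whose plate-normalised and pattern-corrected inhibition of the luciferase reporter signal at the single screening dose is 50% or more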
HSP90 inh: inhibitors of HSP90 luciferase refolding in rabbit reticulocyte lysate | luciferase refolding luminescence, 3 h | inhibition, % at 5.6 µM | hit rate 0.91% among 290,000;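 active = inhibition above the screen-wide mean plus 3 SD, computed separately per campaign, cut at about 16% in these data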;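 also: inhibitors lower the luminescence because luciferase stays unfolded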
PPC-1+TRAIL kill: compounds killing PPC-1 cancer cells with TRAIL present (potentiator screen, no TRAIL-free arm); cell killing (% activity), % at 4 µM or 5 µM; PPC-1 cells + TRAIL, ATPLite viability luminescence; hit rate 0.41% among 220,000; AID 1443;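 active = cell killing above 50% in the first pass at 4 µM, then a duplicate retest at 5 µM averaging 50% or more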
C8 TRAIL sens: sensitizes caspase-8 expressing cells to TRAIL; NB7+C8 cells + TRAIL, ATPlite viability luminescence; hit rate 1% among 360,000; inhibition (viability loss, TRAIL sensitization), % at 10 µM;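 active = compounds causing at least 50% loss of cell viability in the single-dose screen, relative to plate controls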
Platelet DG rel: modulates dense granule release in human platelets; hit rate 0.22% among 300,000; AID 1663; human platelet-rich plasma, SFLLRN dense granule ATP release, luminescence; inhibition, %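 (compounds screened at 7.5 µM in platelet-rich plasma)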;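 active = mean replicate score, as percent of positive control, at or above 50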
TWEAK Fn14 block: blocks TWEAK-Fn14 interaction in a reporter cell assay | TWEAK-stimulated Fn14 reporter cells, luciferase luminescence, 8 h | inhibition, % at 10 µM | hit rate 2% among 360,000 | AID 1159606; in the data active = inhibition above about 50%
Of the large screens only hits and unclear results are named; the others gave an inactive call.

O=C(O)c1cccc(NC(=O)c2cn(-c3ccccc3)nc2-c2cc3ccccc3o2)c1	none
Cc1ccc(-c2cc(C(=O)NCc3ccc4c(c3)OCO4)no2)cc1	none
CCCN(CCC)c1nc(Cl)nc(NCc2ccco2)n1	TWEAK Fn14 block 75
COCOCCn1cc(CN2CCS(=O)(=O)N(Cc3ccc(-c4ccc(OC)nc4)cc3)C(C(C)C)C2=O)nn1 (centres undefined)	none (no result: HSP90 inh, PPC-1+TRAIL kill, Platelet DG rel)
COc1cc(OC)cc(C(=O)NCCc2cnc[nH]2)c1	none (no result: PPC-1+TRAIL kill)
COc1ccc(NC(=O)COC(=O)CO/N=C(\C)c2ccc3c(c2)OCO3)cc1S(N)(=O)=O	none (no result: HSP90 inh, PPC-1+TRAIL kill, Platelet DG rel)
O=C(/C=C/c1ccc([N+](=O)[O-])cc1)c1cccs1	none
Cn1nccc1-c1ccc(C(=O)NCc2ccc(Cl)cc2)c2occc12	none (no result: HSP90 inh, PPC-1+TRAIL kill, Platelet DG rel)
CCc1nnc(NC(=O)CCC(=O)Nc2ccc(C)cc2)s1	none (no result: PPC-1+TRAIL kill)
COC(=O)c1ccccc1NC(=O)c1noc2c1CCCC2	none
CC(C)C(=O)Nc1cccc(-c2cn3ccccc3n2)c1	HSP90 inh 16
O=C(Nc1nc(-c2ccc(F)c(F)c2)cs1)c1ccc(OCC2CCCO2)cc1 (centres undefined)	none
CC1=NOC(=O)/C1=C/c1ccc(-c2ccc(Cl)cc2)o1	TROY signal inh 77.7, TWEAK Fn14 block 73.5 (no result: Platelet DG rel)
COc1cccc(/C=N/Nc2snc(SC)c2C#N)c1O	TWEAK Fn14 block 75.3
CCOc1ccc(C2NC(=O)NC(C)=C2C(=O)OCc2ccccc2)cc1 (centres undefined)	none (no result: PPC-1+TRAIL kill)
Cc1c(/C=N/NC(=O)c2ccccc2O)c2ccccn2c1C(=O)c1ccc(F)cc1	TROY signal inh 51.4, TWEAK Fn14 block 65.8
O=C(Nc1cccc(-c2cnc3ccccc3n2)c1)c1cccc(NC(=O)c2ccco2)c1	TWEAK Fn14 block 55
O=C1C(c2c(O)[nH]c3ccccc23)=Nc2ccccc21	none
O=c1[nH]c(=O)n(Cc2ccc(Oc3ccccc3)cc2)cc1Br	none (no result: PPC-1+TRAIL kill)
COc1ccc(CCN2CC(C(=O)NCc3cccc(F)c3)CCC2=O)cc1 (centres undefined)	none (no result: HSP90 inh, PPC-1+TRAIL kill, Platelet DG rel)
COc1ccc(/C=N/N(C)c2cc(=O)n(C)c(=O)[nH]2)cc1OC	Platelet DG rel 74.4
O=C1NC(=O)/C(=C/c2ccccc2OCc2ccccc2)S1	TROY signal inh 55.0
O=C(NCc1ccccc1)C12CC3CC(CC(C3)C1)C2	none
CCCCCCCCCCOC(=O)Cn1c(COc2cccc(C)c2)[n+](C)c2ccccc21	TWEAK Fn14 block 51.3 (no result: PPC-1+TRAIL kill)
N#Cc1c(NC(=O)c2ccccc2)sc2c1CCCCC2	C8 TRAIL sens 53
CCOC(=O)N1CCN(C(=O)c2ccc3nc(N4CCC(C)CC4)sc3c2)CC1	none
O=C(Nc1ccc(CN2CCOCC2)cc1)c1ccc(-c2ccc(Br)cc2)o1	TROY signal inh 53
CC(=O)Nc1ccc(S(=O)(=O)N(C)CC(=O)Nc2ccc(F)c(F)c2F)cc1	none (no result: HSP90 inh, PPC-1+TRAIL kill, Platelet DG rel)
O=C(c1ccccc1)c1cc2ccc(O)cc2oc1=O	Platelet DG rel 94.6
c1cnc2c(-c3cccc4nccn34)cccc2c1	none (no result: HSP90 inh, PPC-1+TRAIL kill, Platelet DG rel)
O=C(Nc1ccccc1C(=O)N1CCCCCC1)c1ccccc1	none
Cc1nc2cc(-c3cccc(F)c3)nn2c(C)c1CCC(=O)NC(C)CCc1ccco1 (centres undefined)	TWEAK Fn14 block 67
CC(C)(CNC(=S)NCCc1ccccc1)CNC(=S)NCCc1ccccc1	TWEAK Fn14 block 56
CCC1(C)CC2(CCCN(CCC(=O)c3ccccc3)C2)CCO1 (centres undefined)	none
CC[N+]1(C)CCC(O)(/C=C/c2ccccc2)C(C(=O)/C=C/c2ccccc2)C1 (centres undefined)	TWEAK Fn14 block 65 (no result: HSP90 inh, PPC-1+TRAIL kill, Platelet DG rel)
COc1ccccc1NC(=O)NCC1(N(C)C)CCCCC1	none (no result: PPC-1+TRAIL kill)
Cc1ccc(S(=O)(=O)N2C[C@@H]3CCCC[C@@H]3[C@@H](C)[C@H]2c2cn(Cc3ccccc3)c3ccccc23)cc1	TWEAK Fn14 block 61 (no result: HSP90 inh, PPC-1+TRAIL kill, Platelet DG rel)
N/C(=N\OC(=O)c1ccco1)c1ccc(Br)cc1	none (no result: Platelet DG rel)
CCC(=O)Nc1cccc(-c2cnc3ccccc3n2)c1	none
Cc1cc(Nc2nc(Cl)c(Cl)cc2Cl)n(-c2ccccc2)n1	HSP90 inh 26
COC(=O)CNC(=O)COC(=O)c1cc(SC)ccc1Cl	none
CC(=O)Nc1cccc(C(=O)OC(C)C(=O)NCc2ccc3c(c2)OCO3)c1 (centres undefined)	none (no result: HSP90 inh, PPC-1+TRAIL kill)
Cc1ccc(CNC(=O)c2cc3c(C)nc4ccccc4c3o2)cc1	TWEAK Fn14 block 61.1
O=C(N/N=C/c1cccc2nccnc12)c1ccccc1O	none
c1cc(CNc2ccc3c(c2)OCCO3)ccn1	TROY signal inh 62, TWEAK Fn14 block 81
O=C(CNC(=O)c1ccccc1)N=Nc1c(O)[nH]c2ccc(Br)cc12	none (no result: PPC-1+TRAIL kill)
CCN(CC)CCCNC(=O)/C=C/C(=O)O	none
O=C(O)C(NS(=O)(=O)c1ccc(F)cc1)c1ccccc1 (centres undefined)	TWEAK Fn14 block 90
COc1ccc(CC(=O)Nc2nc(-c3cc(OC)ccc3OC)cs2)cc1	TWEAK Fn14 block 65
O=[N+]([O-])c1ccc(S(=O)(=O)N2CCSC2c2ccco2)cc1 (centres undefined)	none
CN(C)c1ccc(C=c2c3ccccc3n3c2cc(-c2ccc(Cl)cc2)[n+]3C)cc1	TROY signal inh 61.7, TWEAK Fn14 block 53.9 (no result: HSP90 inh, PPC-1+TRAIL kill, Platelet DG rel)
CNC(=O)c1cc(Oc2ccc(NC(=O)Nc3ccc(Cl)c(C(F)(F)F)c3)cc2)ccn1	TROY signal inh 62, C8 TRAIL sens 71, TWEAK Fn14 block 84 (no result: HSP90 inh, PPC-1+TRAIL kill, Platelet DG rel)
O=c1c2ccccc2oc2cc(C#CC3(O)CCCCC3)ccc12	TROY signal inh 87.3, C8 TRAIL sens 79.0, TWEAK Fn14 block 100.5 (no result: HSP90 inh, PPC-1+TRAIL kill)
c1ccc2c(-c3cc(NCc4ccncc4)n4nccc4n3)cccc2c1	none (no result: HSP90 inh, PPC-1+TRAIL kill, Platelet DG rel)
O=C(/C=C/c1ccco1)NCC1(c2ccccc2)CCCC1	TROY signal inh 87.4, TWEAK Fn14 block 89.4
C=C1C(=O)O[C@H]2C[C@H]1[C@@H](OC(C)=O)C/C(C)=C/CC/C(C)=C\CC[C@]2(C)O	TWEAK Fn14 block 86 (no result: HSP90 inh, PPC-1+TRAIL kill, Platelet DG rel)
CCCCSc1ccc2nc(-c3ccc(C#N)cc3)cn2c1	none
CCNC(=O)C1(C)CCCN(Cc2cccc3c2OCCO3)C1 (centres undefined)	none (no result: HSP90 inh, PPC-1+TRAIL kill, Platelet DG rel)
Cc1ccc(C)c(NC(=O)C(c2ccccc2)N2CCOCC2)c1 (centres undefined)	none
CC(=O)Oc1ccccc1C(=O)Nc1ccccc1	none (no result: HSP90 inh, PPC-1+TRAIL kill)
COCCSc1nnc(NS(=O)(=O)c2ccccc2)s1	none
